Measured values reported in PubChem BioAssay (NCATS).
Records with an inconclusive call do not appear. Active and inactive are the calls of the source. The call rests on the fitted dose curve; in most records, active means well fitted activation curve with a large enough effect; inconclusive means small, poorly fitted or top-dose-only effect; inactive means no such curve, though single readings can be large or run the other way.

molecular target: Rap guanine nucleotide exchange factor 3 (Homo sapiens) (UniProt O95398); assay: Confirmatory qHTS for agonist of cAMP-regulated guanine nucleotide exchange factor 3 (EPAC1) (AID 1645881); conditions: EPAC1 Rap1B BODIPY-GDP exchange fluorescence; series mostly up to 154 µM;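 further: EPAC1 catalysed release of BODIPY-GDP from Rap1B seen as fluorescence loss; nearly all actives have a fitted effect of over 75% in size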
Sequence (O95398 whole entry, looked up): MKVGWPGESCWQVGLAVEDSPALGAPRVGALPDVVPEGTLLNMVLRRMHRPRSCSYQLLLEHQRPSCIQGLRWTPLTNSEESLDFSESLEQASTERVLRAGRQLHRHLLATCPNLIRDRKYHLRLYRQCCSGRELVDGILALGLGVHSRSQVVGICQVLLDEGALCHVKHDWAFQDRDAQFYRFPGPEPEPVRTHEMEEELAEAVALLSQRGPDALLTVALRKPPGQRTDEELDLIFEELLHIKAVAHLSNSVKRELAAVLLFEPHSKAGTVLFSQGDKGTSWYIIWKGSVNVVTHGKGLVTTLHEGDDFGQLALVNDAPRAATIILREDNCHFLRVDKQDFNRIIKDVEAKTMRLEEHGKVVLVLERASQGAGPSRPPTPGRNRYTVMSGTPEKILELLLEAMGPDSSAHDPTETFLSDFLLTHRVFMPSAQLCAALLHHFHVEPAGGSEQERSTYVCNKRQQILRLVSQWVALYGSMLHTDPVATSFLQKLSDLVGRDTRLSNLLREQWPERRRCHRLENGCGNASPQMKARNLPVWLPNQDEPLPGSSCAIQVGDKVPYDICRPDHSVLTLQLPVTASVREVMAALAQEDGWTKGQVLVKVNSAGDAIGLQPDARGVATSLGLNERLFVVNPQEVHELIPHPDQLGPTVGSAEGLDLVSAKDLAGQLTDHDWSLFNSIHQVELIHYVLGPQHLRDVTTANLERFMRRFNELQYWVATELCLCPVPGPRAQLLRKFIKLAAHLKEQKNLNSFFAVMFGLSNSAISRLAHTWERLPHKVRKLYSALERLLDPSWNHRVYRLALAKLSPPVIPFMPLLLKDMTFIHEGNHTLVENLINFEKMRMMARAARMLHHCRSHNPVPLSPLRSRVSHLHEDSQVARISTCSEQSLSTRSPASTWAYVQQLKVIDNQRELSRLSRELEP

Potency, inactive:
N#C/C(=C/C1=C(N2CCOCC2)C(=C/c2cccc([N+](=O)[O-])c2)/CC1)C(=O)Nc1ccccc1F
NC(=O)C1CCN(C(=O)c2ccc3c(=O)n(Cc4cccc(Br)c4)c(=S)[nH]c3c2)CC1
CC(C)CNc1ncnc2onc(-c3ccc(Cl)cc3)c12
COCOCCn1cc(CN2CCS(=O)(=O)N(Cc3ccc(-c4ccccc4)cc3)C(CC(C)C)C2=O)nn1 (stereo not given)
CCOC(=O)c1ccc(NC(=S)NNC(=O)C2(C)CC2(Cl)Cl)cc1 (stereo not given)
CC(=O)C(=Cc1ccc(Cl)cc1)C(=O)c1ccccc1
CC(=O)c1ccc(OCc2nnn(CC(=O)NS(=O)(=O)c3ccc(C)cc3)c2-c2ccccc2)cc1
COc1ccc(NC(=O)Cn2ncc(Cl)c(Cl)c2=O)cc1S(=O)(=O)N1CCOCC1
Cc1ccc(O)c(-c2n[nH]c3c2C(c2ccc(F)cc2)N(Cc2ccco2)C3=O)c1 (stereo not given)
O=c1cc(-c2ccccc2)[nH]n1-c1nc2ccccc2s1
Cc1ccnc(NC(=O)C2CCN(S(=O)(=O)c3cccc(C(F)(F)F)c3)CC2)c1
O=C(c1[nH]c(C(F)(F)F)nc1-c1ccccc1)N1CCC(C(O)(c2ccccc2)c2ccccc2)CC1
CCc1nc2ccc(C(=O)Nc3ccc(OC)c(OC)c3)cn2c1N(C)CCC(C)C
Cc1ccc(C)c(Cn2c(C3CC(=O)N(c4ccccc4C)C3)nc3ccccc32)c1 (stereo not given)
C/C(=N\Nc1ccc([N+](=O)[O-])cc1)c1ccc(O)cc1
